This note sets out measurements from PubChem BioAssay (NCATS).

Inconclusive results are not listed. Where a call stands in place of a potency, no number is given. Activity calls are given as the source filed them. Unless noted, calls come from the whole dose curve; as a rule, active = well fitted curve in the direction sought with a large enough effect in the repeat runs; inconclusive = weak or mixed curves; inactive = no such curve, though single readings can be large; an effect the other way counts as inactive or inconclusive.

Cytochrome P450 2D6 (Homo sapiens), sequence (P10635 whole entry, looked up): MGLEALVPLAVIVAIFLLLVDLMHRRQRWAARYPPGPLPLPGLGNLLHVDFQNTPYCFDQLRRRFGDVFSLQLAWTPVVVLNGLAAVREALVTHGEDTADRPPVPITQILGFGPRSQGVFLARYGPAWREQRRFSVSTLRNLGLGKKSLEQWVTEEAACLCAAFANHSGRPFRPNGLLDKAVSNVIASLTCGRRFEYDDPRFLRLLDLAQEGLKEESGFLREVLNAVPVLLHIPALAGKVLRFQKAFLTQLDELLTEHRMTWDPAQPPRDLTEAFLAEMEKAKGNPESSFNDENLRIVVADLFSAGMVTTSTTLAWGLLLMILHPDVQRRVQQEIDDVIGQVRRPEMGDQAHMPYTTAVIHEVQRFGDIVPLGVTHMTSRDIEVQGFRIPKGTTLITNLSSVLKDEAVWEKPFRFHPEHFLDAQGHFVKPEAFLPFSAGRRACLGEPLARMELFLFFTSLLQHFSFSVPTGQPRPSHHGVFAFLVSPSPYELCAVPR
Cytochrome P450 2C9 (Homo sapiens), sequence (P11712 whole entry, looked up): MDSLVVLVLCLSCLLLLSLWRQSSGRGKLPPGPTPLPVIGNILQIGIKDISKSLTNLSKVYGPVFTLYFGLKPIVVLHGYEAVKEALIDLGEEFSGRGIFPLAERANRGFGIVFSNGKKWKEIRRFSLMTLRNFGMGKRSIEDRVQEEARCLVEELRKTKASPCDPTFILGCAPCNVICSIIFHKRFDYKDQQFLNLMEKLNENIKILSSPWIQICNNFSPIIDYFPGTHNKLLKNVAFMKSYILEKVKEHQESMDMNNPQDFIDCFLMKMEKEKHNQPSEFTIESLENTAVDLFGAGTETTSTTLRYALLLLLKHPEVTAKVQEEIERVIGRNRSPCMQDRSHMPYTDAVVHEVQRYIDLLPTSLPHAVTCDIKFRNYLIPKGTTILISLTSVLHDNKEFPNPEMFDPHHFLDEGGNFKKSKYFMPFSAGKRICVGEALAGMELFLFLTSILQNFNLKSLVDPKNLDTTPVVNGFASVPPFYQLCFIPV

System in one assay: not listed separately
The experiment in a line: A High-Content qHTS Against Drug Library for the Identification of Small Molecules that Inhibit DYT1 Early Onset Primary Dystonia-Associated Cell Pathology (AID 1645839; calls by dose curve). Conditions: HEK293 Flp-In EGFP-delE TorsinA, punctate imaging, 48 h; series mostly up to 46.1 µM. The procedure, abridged:
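High-content imaging quantified EGFP-TorsinA mislocalization in HEK293-derived cells inducibly expressing DYT1 mutant torsinA, after 48 h exposure to compound given together with tetracycline induction. Cell count served as a toxicity channel alongside %pathology.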
(Quantitative high-throughput screening tests each substance at several concentrations.)
Consider `CNC(=O)c1c(I)c(NC(=O)CCCCC(=O)Nc2c(I)c(C(=O)O)c(I)c(C(=O)NC)c2I)c(I)c(C(=O)O)c1I`, for which the Potency entry is “inactive”.
Still for that read-out and setting: the entry for `O=C(Nc1ccc(C(=O)O)c(O)c1)c1ccccc1` is “inactive”; for `CCCCCCCCCCCCCCCC(=O)OC(C)C` it is “inactive”; for `COc1ccc(-c2cc(=S)ss2)cc1` it is “inactive”.
Same read-out and setting: the entry for `CN(C)CCn1nnnc1SCC1=C(C(=O)O)N2C(=O)[C@@H](NC(=O)Cc3csc(N)n3)[C@H]2SC1` is “inactive”.
In the case of `Cc1ccc(O)c(-n2nc3ccccc3n2)c1`, the Potency entry was “inactive”.
In the case of `O=C(O)/C=C\C(=O)O`, the Potency entry is “inactive”.
On the same count and under the same terms, then `CCCCCCCCCCCCOCCO`, with “inactive”.
On to `O=Cc1ccc(O)c(O)c1O`, for which the Potency entry is “inactive”.
For the compound `CO[C@@]1(NC(=O)Cc2cccs2)C(=O)N2C(C(=O)O)=C(COC(N)=O)CS[C@@H]21`, the Potency entry was “inactive”.
Same read-out and setting: then `C[N+]1(C)[C@@H]2CC(OC(=O)[C@H](CO)c3ccccc3)C[C@H]1[C@@H]1O[C@@H]12` (stereo partly drawn), with “inactive”.
For `CCCCCCOc1ccccc1C(N)=O`, the Potency entry is “inactive”.
For `c1ccc(CCNc2nc(-c3ccccc3)cs2)cc1`, the Potency entry was “inactive”.
Take `CN(C)[C@@H]1C(=O)C(C(=O)NCN2CCCC2)=C(O)[C@@]2(O)C(=O)C3=C(O)c4c(O)cccc4[C@@](C)(O)C3C[C@@H]12` (stereo partly drawn): the Potency result was “inactive”.
For the compound `COC(=O)C1=C(C)NC(C)=C(C(=O)OCC(C)=O)C1c1ccccc1[N+](=O)[O-]` (stereo not drawn), the Potency result was “inactive”.
Take `COc1cc2c3cc1Oc1cc(ccc1O)C[C@@H]1c4c(cc(OC)c(O)c4Oc4ccc(cc4)C[C@@H]3N(C)CC2)CC[N+]1(C)C`: the Potency result was “inactive”.
Consider `CC1(C)S[C@@H]2[C@H](NC(=O)[C@H](N)c3ccccc3)C(=O)N2[C@H]1C(=O)O`, for which the Potency result is “inactive”.
Turning to `CN1CC(=O)N/C1=N/C(=O)Nc1cccc(Cl)c1`, the Potency result is “inactive”.
As for `Cc1c(N)c(=O)n(-c2ccccc2)n1C`, the Potency result is “inactive”.
The same measure, in the same setting: then `COc1ccnc2c1CCCCC2S(=O)c1nc2ccccc2[nH]1` (stereo not drawn), with “inactive”; and `Nc1nc2ccc([N+](=O)[O-])cc2s1`, with “inactive”.
On to `O=C(O)Cc1ccc2c(c1)C(=O)c1ccccc1CO2`, for which the Potency entry is “inactive”.
On to `CCCCCCCCCCCCCCCCCC(=O)O`, for which the Potency entry was “inactive”.
On to `CC(C)(C)c1nnc(NS(=O)(=O)c2ccc(N)cc2)s1`, for which the Potency entry is “inactive”.
Regarding `O=C(O)Cc1ccc(-c2ccccc2)cc1`, the Potency result was “inactive”.
For `Cc1ccc2c(n1)Oc1ccc(C(C)C(=O)OCC(=O)N(C)C)cc1C2` (stereo not drawn), the Potency entry was “inactive”.
With `O=C1CN(/N=C/c2ccc([N+](=O)[O-])o2)C(=O)N1`, the Potency entry is “inactive”.
Turning to `Nc1cc(-c2ccncc2)c[nH]c1=O`, the Potency result is “inactive”.
On to `Nc1ccc(C(=O)O)c(O)c1`, for which the Potency result is “inactive”.

The next assay concerns the target Cytochrome P450 2D6 (Homo sapiens) (UniProt P10635). The experiment in a line: Cytochrome P450 family 2 subfamily D member 6 (CYP2D6) small molecule antagonists: luciferase biochemical (cell-free) qHTS assay (AID 1645840). Note: nearly all actives have a fitted effect of over 55% in size. Note: potency is the fitted concentration of half-maximal effect. The settings on record: P450-Glo CYP2D6 enzyme, luciferin luminescence, 1 h; series mostly up to 57.4 µM. The procedure, abridged: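 P450-Glo CYP2D6 system: proluciferin substrate converted by enzyme to luciferin, read by luminescence proportional to activity. Enzyme-substrate mix with compound 10 min at room temperature, then NADPH regeneration 1 h before detection reagent.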
As to `CNC(=O)c1c(I)c(NC(=O)CCCCC(=O)Nc2c(I)c(C(=O)O)c(I)c(C(=O)NC)c2I)c(I)c(C(=O)O)c1I`, the Potency result was “inactive”.
Regarding `O=C(Nc1ccc(C(=O)O)c(O)c1)c1ccccc1`, the Potency is 13.8 µM (active).
As to `CN(C)c1ccc(N=NS(=O)(=O)O)cc1`, the Potency was 2.37 µM (active).
On the same count and under the same terms, then `C[S+](CC[C@H](N)C(=O)O)C[C@H]1O[C@@H](n2cnc3c(N)ncnc32)[C@H](O)[C@@H]1O` (stereo partly drawn), with “inactive”; and `O=C(O)/C=C\C(=O)O`, with “inactive”; and `O=Cc1ccc(O)c(O)c1O`, with “inactive”.
Take `CO[C@@]1(NC(=O)Cc2cccs2)C(=O)N2C(C(=O)O)=C(COC(N)=O)CS[C@@H]21`: the Potency entry was “inactive”.
On to `C[N+]1(C)[C@@H]2CC(OC(=O)[C@H](CO)c3ccccc3)C[C@H]1[C@@H]1O[C@@H]12` (stereo partly drawn), for which the Potency result was “inactive”.
Turning to `c1ccc(CCNc2nc(-c3ccccc3)cs2)cc1`, the Potency is 5.49 µM (active).
With `Cc1cc(O)c2ccccc2c1O`, the Potency was 11 µM (active).
Regarding `NS(=O)(=O)c1ccc(-n2nc(C(F)(F)F)cc2-c2ccc(Cl)cc2)cc1`, the Potency was 7.56 µM (active).
Consider `COc1cc2c3cc1Oc1cc(ccc1O)C[C@@H]1c4c(cc(OC)c(O)c4Oc4ccc(cc4)C[C@@H]3N(C)CC2)CC[N+]1(C)C`, for which the Potency result was “inactive”.
The same measure, in the same setting: the entry for `CC1(C)S[C@@H]2[C@H](NC(=O)[C@H](N)c3ccccc3)C(=O)N2[C@H]1C(=O)O` is “inactive”; for `CCCC(=O)OC[C@@H](OC(=O)CCC)[C@@H](OC(=O)CCC)[C@H](Cn1c2nc(=O)[nH]c(=O)c-2nc2cc(C)c(C)cc21)OC(=O)CCC` it is 7.76 µM (active).
For the compound `Cc1c(N)c(=O)n(-c2ccccc2)n1C`, the Potency entry was “inactive”.
The same measure, in the same setting: then `NC(=O)C(c1ccccc1)(c1ccccc1)[C@@H]1CCN(CCc2ccc3c(c2)CCO3)C1`, with 0.617 µM (active).
Take `COc1ccnc2c1CCCCC2S(=O)c1nc2ccccc2[nH]1` (stereo not drawn): the Potency is 0.347 µM (active).
Turning to `O=C(O)Cc1ccc2c(c1)C(=O)c1ccccc1CO2`, the Potency entry was “inactive”.
Consider `CC(C)(C)c1nnc(NS(=O)(=O)c2ccc(N)cc2)s1`, for which the Potency entry is “inactive”.
The same measure, in the same setting: then `O=C(O)Cc1ccc(-c2ccccc2)cc1`, with “inactive”.
As for `S=c1[nH]c2ccccc2s1`, the Potency was 29.1 µM (active).
Still for that read-out and setting: the figure for `Nc1cc(-c2ccncc2)c[nH]c1=O` is 12.3 µM (active); for `Nc1ccc(C(=O)O)c(O)c1` it is “inactive”.

The next assay concerns the target Cytochrome P450 2C9 (Homo sapiens) (UniProt P11712). As to the kind of experiment: Cytochrome P450 family 2 subfamily C member 9 (CYP2C9) small molecule antagonists: luciferase biochemical (cell-free) qHTS assay (AID 1645842). Note: nearly all actives have a fitted effect of over 55% in size. Note: potency is the fitted concentration of half-maximal effect. Conditions: P450-Glo CYP2C9 enzyme assay, luciferin luminescence; series mostly up to 57.4 µM. In a few lines: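 P450-Glo CYP2C9 system: proluciferin substrate with enzyme in mix containing 0.4% BSA, 10 min at room temperature, then NADPH regeneration solution added and incubated 1 h at 37C. Detection reagent stopped reaction; luminescence read after 20 min as RLU.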
Regarding `CNC(=O)c1c(I)c(NC(=O)CCCCC(=O)Nc2c(I)c(C(=O)O)c(I)c(C(=O)NC)c2I)c(I)c(C(=O)O)c1I`, the Potency entry is “inactive”.
For `CN(C)c1ccc(N=NS(=O)(=O)O)cc1`, the Potency was 0.728 µM (active).
As for `CCCCCCCCCCCCCCCC(=O)OC(C)C`, the Potency entry is “inactive”.
On to `COc1ccc(-c2cc(=S)ss2)cc1`, for which the Potency was 11 µM (active).
Take `CN(C)CCn1nnnc1SCC1=C(C(=O)O)N2C(=O)[C@@H](NC(=O)Cc3csc(N)n3)[C@H]2SC1`: the Potency entry is “inactive”.
On to `Cc1ccc(O)c(-n2nc3ccccc3n2)c1`, for which the Potency was 4.36 µM (active).
As for `O=C(O)/C=C\C(=O)O`, the Potency entry is “inactive”.
Still for that read-out and setting: the entry for `CCCCCCCCCCCCOCCO` is “inactive”.
In the case of `O=Cc1ccc(O)c(O)c1O`, the Potency result was “inactive”.
Take `CO[C@@]1(NC(=O)Cc2cccs2)C(=O)N2C(C(=O)O)=C(COC(N)=O)CS[C@@H]21`: the Potency entry was “inactive”.
On the same count and under the same terms, then `CCCCCCOc1ccccc1C(N)=O`, with 8.71 µM (active); and `c1ccc(CCNc2nc(-c3ccccc3)cs2)cc1`, with 5.49 µM (active); and `NS(=O)(=O)c1ccc(-n2nc(C(F)(F)F)cc2-c2ccc(Cl)cc2)cc1`, with 10.7 µM (active).
With `CN(C)[C@@H]1C(=O)C(C(=O)NCN2CCCC2)=C(O)[C@@]2(O)C(=O)C3=C(O)c4c(O)cccc4[C@@](C)(O)C3C[C@@H]12` (stereo partly drawn), the Potency entry was “inactive”.
As for `COC(=O)C1=C(C)NC(C)=C(C(=O)OCC(C)=O)C1c1ccccc1[N+](=O)[O-]` (stereo not drawn), the Potency was 8.71 µM (active).
The same measure, in the same setting: then `COc1cc2c3cc1Oc1cc(ccc1O)C[C@@H]1c4c(cc(OC)c(O)c4Oc4ccc(cc4)C[C@@H]3N(C)CC2)CC[N+]1(C)C`, with “inactive”.
Turning to `CN1CC(=O)N/C1=N/C(=O)Nc1cccc(Cl)c1`, the Potency entry is “inactive”.
As for `NC(=O)C(c1ccccc1)(c1ccccc1)[C@@H]1CCN(CCc2ccc3c(c2)CCO3)C1`, the Potency result was “inactive”.
Regarding `COc1ccnc2c1CCCCC2S(=O)c1nc2ccccc2[nH]1` (stereo not drawn), the Potency was 9.77 µM (active).
`O=C(O)Cc1ccc2c(c1)C(=O)c1ccccc1CO2`: the Potency result was “inactive”.
Turning to `CC(C)(C)c1nnc(NS(=O)(=O)c2ccc(N)cc2)s1`, the Potency entry is “inactive”.
The same measure, in the same setting: then `O=C(O)Cc1ccc(-c2ccccc2)cc1`, with “inactive”.
As to `S=c1[nH]c2ccccc2s1`, the Potency is 15.9 µM (active).
Take `O=C1CN(/N=C/c2ccc([N+](=O)[O-])o2)C(=O)N1`: the Potency result was “inactive”.
Turning to `Nc1cc(-c2ccncc2)c[nH]c1=O`, the Potency was 11 µM (active).
Consider `Nc1ccc(C(=O)O)c(O)c1`, for which the Potency result is “inactive”.
